Measured values: PubChem BioAssay AID1159580 (chemical genetic matrix, 2015)
Where “and” joins values, the source holds several entries; their conditions need not be identical. Identical values can stand only once. The whole screen tested about 5,500 compounds, of which about 2,000 (36%) were called active. Roughly 18% stayed inconclusive and do not appear here. Cut-off read from the data, not from the text of the source: active = normalized growth mostly below about 0.91 (no sharp cut-off); inconclusive = no clear call, values can overlap the other calls; inactive = mostly above about 0.92. Some of the results follow.

Assay: chemical genetic growth profiling, strain panel (AID 1159580);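 note: tested at 20 µM; growth read once vehicle control cultures reached saturation at 30 °C; 1 = growth at the plate median or of vehicle wells; lower values mean less growth of the strain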
Settings: S. cerevisiae deletion strains, growth OD

Measured: normalized growth

COc1cc(O)c(C)c(O)c1
active: locus YKL009W, strain mrt4, stronger effect = lower value 1.16 [resistant]
inactive: locus YAL013W, strain DEP1, stronger effect = lower value 0.999 | locus YAL021C, strain ccr4, stronger effect = lower value 1.03 | locus YAL026C, strain drs2, stronger effect = lower value 1.02 | locus YAL030W, strain snc1, stronger effect = lower value 1.02 | locus YBL061C, strain skt5, stronger effect = lower value 1.01 | locus YBR009C, strain hhf1, stronger effect = lower value 1.02 | locus YBR021W, strain FUR4, stronger effect = lower value 0.995 | locus YBR023C, strain chs3, stronger effect = lower value 1.02 | locus YBR171W, strain sec66, stronger effect = lower value 1.03 | locus YBR229C, strain ROT2, stronger effect = lower value 0.998 | locus YBR231C, strain swc5, stronger effect = lower value 1.01 | locus YBR279W, strain paf1, stronger effect = lower value 1.01 | locus YCL011C, strain gbp2, stronger effect = lower value 1 | locus YCL016C, strain dcc1, stronger effect = lower value 1 | locus YCL029C, strain bik1, stronger effect = lower value 1.04 | locus YCL061C, strain MRC1, stronger effect = lower value 1.01 | locus YCL069W, strain vba3, stronger effect = lower value 1.01 | locus YCR088W, strain abp1, stronger effect = lower value 1.01 | locus YDL005C, strain med2, stronger effect = lower value 1.01 | locus YDL035C, strain GPR1, stronger effect = lower value 1.01 | locus YDL040C, strain nat1, stronger effect = lower value 1.01 | locus YDL074C, strain BRE1, stronger effect = lower value 1.02 | locus YDL101C, strain DUN1, stronger effect = lower value 1.01 | locus YDL134C, strain PPH21, stronger effect = lower value 1 | locus YDL185W, strain tfp1, stronger effect = lower value 1.02 | locus YDL192W, strain arf1, stronger effect = lower value 1 | locus YDR001C, strain nth1, stronger effect = lower value 1.01 | locus YDR069C, strain doa4, stronger effect = lower value 1.01 | locus YDR101C, strain arx1, stronger effect = lower value 1 | locus YDR137W, strain rgp1, stronger effect = lower value 1.05 | locus YDR150W, strain NUM1, stronger effect = lower value 0.995 | locus YDR159W, strain sac3, stronger effect = lower value 1.01 | locus YDR162C, strain NBP2, stronger effect = lower value 1.02 | locus YDR195W, strain ref2 1.02 | locus YDR297W, strain sur2, stronger effect = lower value 1.01 | locus YDR318W, strain mcm21, stronger effect = lower value 1.01 | locus YDR334W, strain swr1, stronger effect = lower value 1.02 | locus YDR335W, strain msn5, stronger effect = lower value 1.04 | locus YDR388W, stronger effect = lower value 1 | locus YDR392W, strain spt3, stronger effect = lower value 1.03 | locus YDR502C, strain sam2, stronger effect = lower value 1.04 | locus YEL003W, strain gim4, stronger effect = lower value 1.03 | locus YEL037C, strain rad23, stronger effect = lower value 1.02 | locus YEL061C, strain CIN8 (second series), stronger effect = lower value 1.02 | locus YEL061C, strain CIN8, stronger effect = lower value 1 | locus YER015W, strain faa2, stronger effect = lower value 1 | locus YER016W, strain bim1, stronger effect = lower value 1.02 | locus YER110C, stronger effect = lower value 1.01 | locus YER111C, strain swi4, stronger effect = lower value 1.01 | locus YER155C, strain BEM2 (second series), stronger effect = lower value 1.04 | locus YER155C, strain BEM2, stronger effect = lower value 0.999 | locus YER167W, strain BCK2, stronger effect = lower value 1 | locus YFR010W, strain ubp6, stronger effect = lower value 1.02 | locus YGL078C, strain dbp3, stronger effect = lower value 1.03 | locus YGL086W, strain mad1, stronger effect = lower value 1.01 | locus YGL167C, strain pmr1, stronger effect = lower value 1.01 | locus YGL173C, strain kem1, stronger effect = lower value 1.02 | locus YGL227W, strain vid30, stronger effect = lower value 1.01 | locus YGL240W, strain doc1, stronger effect = lower value 0.977 | locus YGL248W, strain PDE1, stronger effect = lower value 1.03 | locus YGL253W, strain hxk2, stronger effect = lower value 1.02 | locus YGR135W, strain pre9, stronger effect = lower value 1.02 | locus YGR252W, strain gcn5, stronger effect = lower value 0.973 | locus YHR013C, strain ard1, stronger effect = lower value 1.01 | locus YHR027C, strain rpn1, stronger effect = lower value 1.01 | locus YHR030C, strain SLT2, stronger effect = lower value 0.997 and 0.992 | locus YHR079C, strain IRE1 (second series), stronger effect = lower value 1.01 | locus YHR079C, strain IRE1, stronger effect = lower value 0.996 | locus YHR094C, strain hxt1, stronger effect = lower value 1.01 | locus YHR129C, strain ARP1, stronger effect = lower value 1.01 | locus YHR142W, strain chs7, stronger effect = lower value 1.02 | locus YHR200W, strain rpn10, stronger effect = lower value 1.02 | locus YIL066C, strain RNR3, stronger effect = lower value 1.02 | locus YIL073C, strain SPO22, stronger effect = lower value 1.13 | locus YIL125W, strain kgd1, stronger effect = lower value 1.02 | locus YIR030C, strain dcg1, stronger effect = lower value 1.01 | locus YJL092W, strain hpr5, stronger effect = lower value 1.01 | locus YJL095W, strain BCK1 (second series), stronger effect = lower value 1.01 | locus YJL095W, strain BCK1, stronger effect = lower value 1.01 and 1 | locus YJL115W, strain asf1, stronger effect = lower value 1.01 | locus YJL129C, strain trk1, stronger effect = lower value 1.05 | locus YJL134W, strain LCB3, stronger effect = lower value 1 | locus YJL154C, strain vps35, stronger effect = lower value 1.01 | locus YJL164C, strain tpk1, stronger effect = lower value 1.03 | locus YJL166W, strain qcr8, stronger effect = lower value 1 | locus YJL168C, strain set2, stronger effect = lower value 1.01 | locus YJL187C, strain SWE1 (second series), stronger effect = lower value 1.01 | locus YJL187C, strain SWE1, stronger effect = lower value 1.01 | locus YJR043C, strain POL32, stronger effect = lower value 1.02 | locus YJR066W, strain TOR1, stronger effect = lower value 0.906 | locus YJR075W, strain HOC1, stronger effect = lower value 1 | locus YKL068W, stronger effect = lower value 1.01 | locus YKL085W, strain MDH1 (second series), stronger effect = lower value 1.02 | locus YKL085W, strain MDH1, stronger effect = lower value 1.02 | locus YKL160W, strain elf1, stronger effect = lower value 1.01 | locus YKL190W, strain CNB1, stronger effect = lower value 0.998 | locus YKR001C, strain vps1, stronger effect = lower value 1.02 | locus YKR026C, strain gcn3, stronger effect = lower value 0.995 | locus YKR091W, strain srl3, stronger effect = lower value 1.01 | locus YLL001W, strain dnm1, stronger effect = lower value 1.01 | locus YLL026W, stronger effect = lower value 1.01 | locus YLL041C, strain sdh2, stronger effect = lower value 1.01 | locus YLR027C, strain aat2, stronger effect = lower value 1.01 | locus YLR039C, strain RIC1, stronger effect = lower value 1.02 | locus YLR058C, strain SHM2, stronger effect = lower value 1.01 | locus YLR102C, strain apc9, stronger effect = lower value 1.01 | locus YLR113W, strain HOG1, stronger effect = lower value 0.975 | locus YLR221C, strain rsa3, stronger effect = lower value 1.01 | locus YLR258W, strain gsy2, stronger effect = lower value 1.02 | locus YLR262C, strain YPT6 (second series), stronger effect = lower value 1.01 | locus YLR262C, strain YPT6, stronger effect = lower value 1.05 | locus YLR268W, strain sec22, stronger effect = lower value 1.02 | locus YLR320W, strain mms22, stronger effect = lower value 1.02 | locus YLR330W, strain CHS5, stronger effect = lower value 1 | locus YLR342W, strain FKS1 (second series), stronger effect = lower value 1 | locus YLR342W, strain FKS1, stronger effect = lower value 1.02 | locus YLR357W, strain rsc2, stronger effect = lower value 1.02 | locus YLR370C, strain arc18, stronger effect = lower value 1.02 | locus YLR371W, strain rom2, stronger effect = lower value 1.01 | locus YLR384C, strain iki3, stronger effect = lower value 1.03 | locus YLR418C, strain cdc73, stronger effect = lower value 1.02 | locus YML016C, strain PPZ1, stronger effect = lower value 1.01 | locus YML032C, strain rad52, stronger effect = lower value 1 | locus YML120C, strain ndi1, stronger effect = lower value 0.97 | locus YML124C, strain tub3, stronger effect = lower value 1.01 | locus YMR058W, strain fet3, stronger effect = lower value 1.01 | locus YMR078C, strain ctf18, stronger effect = lower value 1.03 | locus YMR125W, strain sto1, stronger effect = lower value 1.04 | locus YMR129W, stronger effect = lower value 1.02 | locus YMR205C, strain PFK2, stronger effect = lower value 1.01 | locus YMR223W, strain ubp8, stronger effect = lower value 1.02 | locus YMR231W, strain pep5, stronger effect = lower value 1.02 | locus YMR307W, strain GAS1, stronger effect = lower value 1.01 | locus YNL067W, strain RPL9B, stronger effect = lower value 1.01 | locus YNL071W, strain lat1, stronger effect = lower value 1.03 | locus YNL183C, strain NPR1, stronger effect = lower value 0.92 | locus YNL209W, strain ssb2, stronger effect = lower value 1.03 | locus YNL233W, strain BNI4, stronger effect = lower value 1.01 | locus YNL248C, strain rpa49, stronger effect = lower value 1.04 | locus YNL250W, strain rad50, stronger effect = lower value 1.03 | locus YNL271C, strain bni1, stronger effect = lower value 1.03 | locus YNL298W, strain CLA4, stronger effect = lower value 1.03 | locus YNL307C, strain MCK1, stronger effect = lower value 1.03 | locus YNL322C, strain KRE1 (second series), stronger effect = lower value 1.02 | locus YNR049C, strain mso1, stronger effect = lower value 1.01 | locus YNR052C, strain pop2, stronger effect = lower value 1.01 | locus YOL006C, strain TOP1, stronger effect = lower value 1.19 | locus YOL012C, strain htz1 0.903 | locus YOL147C, strain pex11, stronger effect = lower value 1.02 | locus YOR001W, strain rrp6, stronger effect = lower value 1.02 | locus YOR061W, strain CKA2, stronger effect = lower value 1.01 | locus YOR069W, strain VPS5, stronger effect = lower value 1.01 | locus YOR070C, strain gyp1, stronger effect = lower value 1.01 | locus YOR080W, strain dia2, stronger effect = lower value 1.02 | locus YOR083W, strain WHI5, stronger effect = lower value 1.01 | locus YOR106W, strain vam3, stronger effect = lower value 0.998 | locus YOR136W, strain idh2, stronger effect = lower value 1.02 | locus YOR144C, strain elg1, stronger effect = lower value 1.01 | locus YOR184W, strain ser1, stronger effect = lower value 1.02 | locus YOR231W, strain MKK1, stronger effect = lower value 1.01 | locus YOR265W, strain rbl2, stronger effect = lower value 1.01 | locus YOR270C, strain vph1, stronger effect = lower value 1.05 | locus YOR290C, strain snf2, stronger effect = lower value 0.988 | locus YOR316C, strain cot1, stronger effect = lower value 1.01 | locus YPL051W, strain arl3, stronger effect = lower value 1.02 | locus YPL078C, strain atp4, stronger effect = lower value 1.03 | locus YPL106C, strain sse1, stronger effect = lower value 1.01 | locus YPL240C, strain hsp82, stronger effect = lower value 1.02 | locus YPL241C, strain CIN2, stronger effect = lower value 1 | locus YPL256C, strain CLN2, stronger effect = lower value 0.985 | locus YPR119W, strain clb2, stronger effect = lower value 1.01 | locus YPR141C, strain kar3, stronger effect = lower value 1.01 | locus YPR163C, strain tif3, stronger effect = lower value 1.03 | locus YPR167C, strain met16, stronger effect = lower value 1.03 | strain wtn01, stronger effect = lower value 1.02
